Compound activity from PubChem.
A549 tox: counter-screen for Nrf2 inhibitors: cytotoxicity in A549 cells | A549 ARE-Fluc cells, CellTiter-Fluor viability, 18-24 h | Potency, µM (series often up to 46 µM), for the others: at the top dose activity change, negative = cytotoxicity, most hits filed as inhibitors | actives 0.16% (n = 390,000) | AID 504648; further: on the % scale 0 is the no-effect control and ±100 the full control effect
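A549 ARE-Fluc cells in 5% FBS OPTI-MEM, 5000 cells/well, rested 2 h then exposed to compounds in concentration-response for 18-24 h at 37 °C. Viability by CellTiter-Fluor fluorescence (Ex 405/Em 525) after 30 min; luciferase luminescence (BugLite, 15 min, RT) read afterwards.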
ATXN viability: viability counter-screen for ATXN expression inhibitors | Potency, µM (titrated, usually from 56.7 µM), hits mostly cytotoxic | AID 651635 | S2 cells (HEK-293 line with an ATXN2-luciferase reporter) viability, CellTiter-Fluor protease fluorescence, 24 h | actives 0.49% (n = 400,000); further: nearly all actives have a fitted effect of over 40% in size
HepG2 tox: counter-screen for TGF-b inhibitors: cytotoxicity in HepG2 cells | HepG2 CAGA-GFP viability, ATP luminescence, 18 h | Potency, µM (highest dose often 46.1 µM), for inactives: at the highest dose activity change, negative = cytotoxicity, hits mostly cytotoxic | actives 0.76% (n = 410,000)
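CellTiter-Glo luminescence gave cytotoxicity after 18 hours at 37 degrees C. The cells were HepG2 CAGA-GFP in 1% FBS DMEM, stimulated with 500 pg/mL TGF-beta after compound addition. %Activity was normalised to no-cell wells (complete cell-killing) and DMSO (no toxicity), and curves were fitted and classified.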
ATXN2 expr inh: reduces ATXN2 reporter expression in HEK-293 cells. HEK-293 ATXN2-luciferase reporter, luminescence, 24 h. Potency, µM (titrated, usually from 57 µM), without a hit: at the highest dose activity change, negative = inhibition, usual class: inhibitors. actives 0.72% (n = 360,000); further: on the % scale 0 is the no-effect control and ±100 the full control effect; nearly all actives have a fitted effect of over 55% in size
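ATXN2-luciferase reporter cells (luciferase flanked by upstream and downstream ATXN2 gene portions) were treated 24 h at 37 °C with compounds at up to 57 uM. SteadyGlo luminescence gave expression; GF-AFC fluorescence gave viability.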
TGFb inhibitor: inhibitors of TGF-b signaling | AID 588855 | Potency, µM (top dose mostly 46.1 µM), for the others: at the highest dose activity, negative = inhibition, hits mostly inhibitors | actives 1.2% (n = 410,000) | HepG2 CAGA-GFP TGF-b/SMAD3 reporter, GFP fluorescence, 18 h; TGF-beta stimulated, 500 pg/mL final; further: on the % scale 0 is the no-effect control and ±100 the full control effect; nearly all actives have a fitted effect of over 65% in size
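Smad-responsive CAGA-GFP expression was quantified in HEPG2 cells exposed to compounds and 500 pg/mL final TGF-beta for 18 h at 37 degrees C; unstimulated wells defined full inhibition.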
Nrf2 inh: Nrf2 pathway inhibition. actives 2.1% (n = 360,000). A549 ARE-Fluc reporter, luciferase luminescence, 18-24 h. AID 504444. Potency, µM (top dose mostly 46 µM), inactives show at the top dose activity change, negative = inhibition, hits mostly inhibitors; further: on the % scale 0 is the no-effect control and ±100 the full control effect; nearly all actives have a fitted effect of over 60% in size
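Reporter: ARE-Fluc in A549. Exposure: 18-24 h, 37 °C, 5% CO2, 5% FBS OPTI-MEM. Readouts: fluorescent cytotoxicity (CellTiter-Fluor), then luminescent Nrf2 signal after BugLite.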
* hit, by the source's call; i = inactive; ? = inconclusive; . = no result shown; ! = a repeat was not active. An excerpt weighted towards active compounds, which were near 3.8% of everything screened. The call rests on the fitted dose curve; in most records, active means well fitted curve in the direction sought with a large enough effect; inconclusive means small, poorly fitted or top-dose-only effect, or another doubt; inactive means no such curve, though single readings can be large; an effect the other way counts as inactive or inconclusive. Potency means the concentration at half of the fitted maximal effect.

SMILES	A549 tox	ATXN viability	HepG2 tox	ATXN2 expr inh	TGFb inhibitor	Nrf2 inh
CCOC(=O)c1ccc(NC(=O)NNS(=O)(=O)c2cc(OC)ccc2OC)cc1	-7.9%	i	0.0%	3.5%	-0.2%	-17.9%
COCCCC/C(=N\OCCN)c1ccc(C(F)(F)F)cc1	14.7%	?	-40.7%	15.8µM*!	2.0%	31.7%
COCc1cc(C)nc2sc(C(=O)Nc3cc(C)ccc3F)c(N)c12	-3.1%	.	-34.8%	.	.	2.7%
Nc1ccc2nc(-c3ccc(N)c(Cl)c3)[nH]c2c1	-15.2%	?	-42.1%	-9.2%	?	?
COc1ccc(OC)c(NC(=O)c2nc(S(=O)(=O)Cc3ccccc3F)ncc2Cl)c1	.	.	3.16µM*	.	?	.
COc1ccc(-c2cn(-c3ccccc3)c3[n+]2CCS3)cc1	-12.1%	?	-15.5%	-36.3%	?	2.59µM*
COc1ccc(O)c(-c2nc3ccccc3c(=O)n2Cc2ccccc2)c1	-7.7%	.	.	.	.	15.3%
O=C1/C(=C\c2ccc(Cl)c(Cl)c2)CN(C(=O)CCN2CCOCC2)C/C1=C/c1ccc(Cl)c(Cl)c1	20.6µM*	6.7µM*	15.8µM*	6.7µM*	2.82µM*	?
COc1ccccc1NS(=O)(=O)c1cc(NC(=O)c2ccc(Cl)nc2)ccc1Cl	?	?	-25.6%	20µM*	?	23.1µM*
CN(C(=O)c1cnn(-c2nccc(-c3ccccc3C(F)(F)F)n2)c1C1CC1)C1CCOC1 (stereo unspecified)	.	i	.	.	.	.
Cc1ccc(NC(=O)CN2C(=O)NC3(CCCCC3)C2=O)cc1S(=O)(=O)N1CCOCC1	-6.1%	i	10.0%	3.8%	0.9%	-22.0%
CS(=O)(=O)N(CC(=O)N1CCN(c2cccc(Cl)c2)CC1)C1CCCCC1	-4.8%	i	-1.7%	-0.8%	-5.6%	-9.9%
NC(=O)c1ccsc1NC(=O)COC(=O)c1cccnc1Cl	3.2%	?	-2.0%	3.3%	-1.9%	?
CCCC(=O)NC1CCCc2c1cnn2-c1ccc(C)c(C)c1 (stereo unspecified)	0.1%	i	-7.6%	.	1.0%	-29.4%
Cc1ccc(CNC(=O)c2nn(C)c(C)c2[N+](=O)[O-])cc1	-1.9%	i	7.7%	-6.3%	2.3%	0.6%
CN(C)S(=O)(=O)c1ccc(NC(=O)Cc2ccc(S(=O)(=O)N3CCOCC3)s2)cc1	5.8%	i	-20.9%	-12.6%	-7.8%	-25.3%
COc1ccc(C(=O)Nc2ccccc2C(=O)N2CCCCC2C)cc1 (stereo unspecified)	-9.0%	i	4.6%	-11.3%	11.6%	7.3%
CCCC(=NC(C)CC)C1=C(O)CC(c2ccccc2)CC1=O (stereo unspecified)	7.2%	i	2.8%	-20.4%	-3.0%	-17.9%
Cc1ccc(NS(=O)(=O)c2cc(NC(=O)c3ccc4c(c3)NC(=O)CS4)ccc2Cl)c(C)c1	?	?	-40.2%	?	?	7.31µM*
NC(Cc1ccccc1)c1csc(Nc2nncc3ccccc23)n1 (stereo unspecified)	.	.	-100.6%	?	15.8µM*	.
CCn1cc2nc(SCC(=O)Nc3ccccc3C(F)(F)F)n(Cc3ccc(C)cc3)c(=O)c2n1	-2.6%	i	-9.9%	-28.6%	-8.5%	-25.9%
CCc1cccc2sc(N3CCN(C(=O)c4ccc([N+](=O)[O-])o4)CC3)nc12	?	.	-96.3%	?	17.8µM*	-99.0%
O=C(CCN1C(=O)/C(=C/c2ccccc2Cl)SC1=S)Nc1ccccn1	4.3%	i	-29.8%	.	-10.5%	15.6%
Cc1nnc(N=c2ssnc2Cl)o1	12.9%	?	-40.0%	?	2.51µM*	0.3%
CN(CC(=O)Nc1ccccc1C(F)(F)F)C(=O)c1ccc(N2C(=O)CCC2=O)cc1	-0.8%	i	-6.8%	-0.5%	-0.6%	2.1%
SMILES	A549 tox	ATXN viability	HepG2 tox	ATXN2 expr inh	TGFb inhibitor	Nrf2 inh
COc1ccc(NC(=O)Nc2ccc(Cc3ccncc3)cc2)c(OC)c1	-5.7%	i	-27.7%	-1.7%	?	16.4µM*
CCCCCCCCCCCCCCCC[n+]1ccc(/C=C/c2c[nH]c3ccccc23)c2ccccc21	.	.	-46.3%	.	?	.
O=c1oc(-c2ccccc2)cc(Cl)c1Cl	2.4%	.	-96.7%	?	11.2µM*	?
COc1ccc(NC(=S)N(CCc2c(C)[nH]c3ccc(C)cc23)Cc2cccnc2)cc1	?	?	-26.1%	?	-16.0%	20.6µM*
O=C(c1ccc2c(c1)OCO2)N1CCN(c2ccc(C(F)(F)F)cn2)CC1	-0.2%	?	-22.5%	-20.4%	-7.9%	11.6µM*
O=C(CNC(=O)c1ccccc1)OC(C(=O)Nc1cc(C(F)(F)F)ccc1Cl)c1ccccc1 (stereo unspecified)	0.4%	i	-35.1%	-2.1%	?	13.3%
COc1ccc(/C=N/NC(=O)c2ccc3ccccc3c2)cc1OS(=O)(=O)c1ccc(NC(C)=O)cc1	-27.7%	i	-3.1%	-24.0%	?	11.6µM*
Clc1cccc(CON/C=N/c2ncnc3sccc23)c1	-4.3%	i	4.2%	-22.3%	11.0%	16.4µM*
COc1ccc(OC)c(C2C(C(=O)Nc3nc4ccccc4s3)=C(C)NC3=C2C(=O)CCC3)c1 (stereo unspecified)	-13.1%	i	7.6%	6.8%	?	-27.7%
CCOC(=O)c1cccc(NC(=O)Nc2cc(OC)ccc2OC)c1	-7.6%	i	-26.9%	4.6%	3.8%	20.6µM*
C[C@@H]1CN([C@@H](C)CO)C(=O)CCCn2nncc2CO[C@H]1CN(C)S(C)(=O)=O	.	i	0.5%	7.2%	0.6%	.
Cc1ccc(C(C)C)c(OCC(=O)NNC(=O)Cn2[nH]c(=O)c3ccccc3c2=O)c1	-2.2%	i	-1.3%	.	-2.7%	-7.3%
CCOC(=O)c1nnn(-c2ccc([N+](=O)[O-])cc2[N+](=O)[O-])c1C	-7.6%	i	15.8µM*	1.0%	10µM*	-25.1%
